The source of these data is PubChem BioAssay (EPA / NIEHS).

Assay [1] can be described thus: ATG_NF_kB_CIS: Attagene CIS-FACTORIAL HepG2 Assay for human Nuclear Factor Kappa B (NF-kB) (AID 2282991). The settings on record: HepG2 Attagene cis-factorial NF-kB reporter mRNA; actives raise or lower the signal. Put shortly:
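HepG2 cells transiently transfected with multiplexed cis-element reporter units measuring endogenous transcription factor activity; reporter mRNA read 24 h after dosing by RT-PCR, fluorescent labelling, HpaI digestion and capillary electrophoresis. Bidirectional fit against DMSO baseline.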

The nature of assay [2]: ATG_NRF2_ARE_CIS: Attagene CIS-FACTORIAL HepG2 Assay for human Nuclear Factor Erythroid 2 Related Factor 2 (NFR2) response to Antioxidant Response Elements (ARE) (AID 2282992). The settings on record: HepG2 Attagene ARE/NRF2 reporter, transcription factor activity; actives raise or lower the signal. The method in brief:
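Cis-factorial assay: transfected HepG2 reporter library, 24 h dosing, mRNA readout via RT-PCR/CE; DMSO-referenced bidirectional analysis.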

The nature of assay [3]: ATG_Oct_MLP_CIS: Attagene CIS-FACTORIAL HepG2 Assay for human Octamer-Binding Transcription Factor (Oct) (AID 2282993). Particulars: HepG2 Attagene cis-factorial Oct reporter, mRNA; actives raise or lower the signal. The method in brief:
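Cells of the HepG2 line express promoter-controlled reporter sequences whose mRNA levels, after 24 h treatment, are measured by RT-PCR and capillary electrophoresis. Increases and decreases are scored relative to DMSO.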

The target in assay [4] is Peroxisome proliferator-activated receptor gamma (Homo sapiens) (UniProt P37231). In words: ATG_PPARg_TRANS: Attagene TRANS-FACTORIAL HepG2 Assay for human Peroxisome Proliferator-activated Receptor-gamma (PPARg) (AID 2283007; active = hit-call score of the fitted dose curve at least 0.9, where 1 is the maximum). The method in brief:
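HepG2 cells transiently transfected with multiplexed GAL4-UAS reporter units and exogenous chimeric NR-Gal4 proteins; reporter mRNA quantified after 24 h compound exposure by RT-PCR, fluorescent labelling, HpaI digestion and capillary electrophoresis; gain-of-signal fitted versus DMSO baseline.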

For assay [5], the target named is Nuclear receptor subfamily 1 group I member 2 (Homo sapiens) (UniProt O75469). In words: ATG_PXR_TRANS: Attagene TRANS-FACTORIAL HepG2 Assay for human Pregnane X Receptor (PXR) (AID 2283008; active = hit-call score of the fitted dose curve at least 0.9, where 1 is the maximum). The method in brief: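 Fluorescence intensity of FAM-labelled, HpaI-digested reporter amplicons, separated by capillary electrophoresis, quantifies induction. HepG2 cells with PXR-Gal4 trans-reporter system were exposed 24 h; DMSO defines baseline.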

The target of assay [6] is Cellular tumor antigen p53 (Homo sapiens) (UniProt P04637). Description: ATG_p53_CIS: Attagene CIS-FACTORIAL HepG2 Assay for human p53 Transcription Factor (AID 2282994). Particulars: HepG2 p53 cis-element reporter, Attagene mRNA; actives raise or lower the signal. Put shortly:
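Using HepG2 hepatoma cells carrying cis-acting multiplexed reporters, mRNA induction is detected after a 24 h exposure. Gain- and loss-of-signal responses are fitted relative to DMSO-treated cells.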

A short description of assay [7]: BSK_3C_TissueFactor: BioMAP Diversity Plus: 3C Assay for Tissue Factor Biomarker Activity (AID 2282997). The settings on record: BioMAP 3C HUVEC, tissue factor biomarker readout; actives raise or lower the signal. The method in brief: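 HUVEC were treated 24 h, then surface tissue factor measured by ELISA and fitted bidirectionally against DMSO. Parallel SRB total-protein staining assessed overt cytotoxicity at the same time point.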

Assay [8] is described as follows: BSK_3C_uPAR: BioMAP Diversity Plus: 3C Assay for Urokinase-type plasminogen activator receptor (uPAR) Biomarker Activity (AID 2282998). Particulars: BioMAP 3C HUVEC, uPAR biomarker ELISA; actives raise or lower the signal. The method in brief: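 Endothelial primary cells of human umbilical vein origin received test chemical; 24 h later uPAR was assayed by ELISA. Fitting was bidirectional, DMSO as negative control.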
For orientation: In an ELISA, binding on a coated surface is turned into a signal by an enzyme label.

Assay [9] can be described thus: BSK_3C_VCAM1: BioMAP Diversity Plus: 3C Assay for Vascular cell adhesion molecule 1 (VCAM1) Biomarker Activity (AID 2282999). The settings on record: BioMAP 3C HUVEC, VCAM1 ELISA, cytokine-stimulated; actives raise or lower the signal. Put shortly: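 Endothelial cells from human umbilical vein are treated with test chemical. At 24 h, VCAM-1 is measured by ELISA, and responses in either direction are fitted relative to DMSO.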

A short description of assay [10]: BSK_4H_Eotaxin3: BioMAP Diversity Plus: 4H Assay for Eotaxin 3 Biomarker Activity (AID 2283000).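 For outcome: CCL26 protein level quantified by ELISA in parallel with SRB cytotoxicity check.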 The settings on record: primary human endothelial cells (HUVEC); actives raise or lower the signal. The method in brief:
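Eotaxin-3 (CCL26) levels were measured by ELISA in HUVEC primary cultures 24 h post-dosing. Gain or loss of signal was fitted in both directions, with DMSO serving as baseline and negative control.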

The target of assay [11] is human Peroxisome Proliferator-activated Receptor alpha (PPARa), PPARA (gene 5465) (UniProt Q07869). Description: ATG_PPARa_TRANS: Attagene TRANS-FACTORIAL HepG2 Assay for human Peroxisome Proliferator-activated Receptor alpha (PPARa) (AID 2283001; active = hit-call score of the fitted dose curve at least 0.9, where 1 is the maximum). Put shortly:
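Read-out is fluorescence of reporter cDNA fragments resolved by capillary electrophoresis after RT-PCR. Human HepG2 liver cells carried transfected PPARa-Gal4 chimera and GAL4-UAS reporter units, treated 24 h; activity scored as increase over DMSO.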

Read-out in assay [12]: Intercellular Adhesion Molecule 1 (ICAM1), ICAM1 (gene 3383)
In words: BSK_3C_ICAM1: BioMAP Diversity Plus: 3C Assay for Intercellular Adhesion Molecule 1 (ICAM1) Biomarker Activity (AID 2283003). Particulars: primary human endothelial cells (HUVEC); actives raise or lower the signal. The method in brief:
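ICAM-1 levels measured by ELISA after HUVEC cultures in the 3C system had been dosed for 24 h. Gain or loss of signal relative to DMSO was fitted in both directions.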

Assay [13] is described as follows: BSK_3C_Proliferation: Cell Proliferation Assessment in the BioMAP Diversity Plus: 3C Assay (AID 2283006).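 For AC50: potency may reflect either rise or fall in cell number versus DMSO.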 Particulars: primary human endothelial cells (HUVEC). The method in brief: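 Read-out is total protein by SRB absorbance at 560 nm, taken as a proxy for relative cell number. Primary human umbilical vein endothelium cultured below confluence was dosed for 48 h, TCA-fixed and SRB-stained; curves were fitted bidirectionally versus DMSO.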

In assay [14] the target is Retinoic acid receptor RXR-alpha (Homo sapiens) (UniProt P19793). In words: ATG_RXRa_TRANS: Attagene TRANS-FACTORIAL HepG2 Assay for human Retinoid X Receptor alpha (RXRa) (AID 2283012; active = hit-call score of the fitted dose curve at least 0.9, where 1 is the maximum). The method in brief:
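Transient transfection of human HepG2 with multiple GAL4-UAS reporter constructs; 24 h compound exposure; total RNA isolated, reverse-transcribed, PCR-amplified, 6-FAM labelled, HpaI-cut, resolved by capillary electrophoresis. Positive-direction fit versus DMSO.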

For assay [15], the target named is Retinoic acid receptor alpha (Homo sapiens) (UniProt P10276). In words: ATG_RARa_TRANS: Attagene TRANS-FACTORIAL HepG2 Assay for human Retinoic Acid Receptor alpha (RARa) (AID 2283005; active = hit-call score of the fitted dose curve at least 0.9, where 1 is the maximum). Put shortly:
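Reporter transcripts, measured by RT-PCR with fluorescent labeling and capillary electrophoresis after 24 h dosing, reflect activity of an exogenous human RARa–GAL4 fusion in transiently transfected HepG2. Fitted for increase relative to DMSO.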

For assay [16], the target named is human RAR-related Orphan Receptor gamma (RORg), RORC (gene 6097) (UniProt P51449). Description: ATG_RORg_TRANS: Attagene TRANS-FACTORIAL HepG2 Assay for human RAR-related Orphan Receptor gamma (RORg) (AID 2283011; active = hit-call score of the fitted dose curve at least 0.9, where 1 is the maximum). The method in brief: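 HepG2 cells transiently transfected with GAL4-UAS reporter units and chimeric RORg-Gal4 construct; after 24 h chemical exposure, reporter mRNA measured by RT-PCR with fluorescent capillary electrophoresis, gain of signal fitted against DMSO.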

Assay [17] concerns the target human Retinoic Acid Receptor beta (RARb), RARB (gene 5915) (UniProt P10826). Description: ATG_RARb_TRANS: Attagene TRANS-FACTORIAL HepG2 Assay for human Retinoic Acid Receptor beta (AID 2283004; active = hit-call score of the fitted dose curve at least 0.9, where 1 is the maximum). The method in brief:
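HepG2 cells were transiently transfected with GAL4-UAS reporter units that report activity of exogenous chimeric NR-Gal4 proteins, then exposed to compound for 24 h. Reporter mRNA was quantified by RT-PCR with capillary electrophoresis fluorescence, as gain of signal over DMSO.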

Assay [18] deals with human Retinoic Acid Receptor gamma (RARg), RARG (gene 5916) (UniProt P13631). In words: ATG_RARg_TRANS: Attagene TRANS-FACTORIAL HepG2 Assay for human Retinoic Acid Receptor gamma (RARg) (AID 2283009; active = hit-call score of the fitted dose curve at least 0.9, where 1 is the maximum). Put shortly:
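Transient transfection of HepG2 with multi-reporter constructs, then 24 h chemical treatment. Total RNA isolated, reverse-transcribed, PCR-amplified, fluorescently labelled and resolved by capillary electrophoresis; activity scored as mRNA induction versus DMSO.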

In assay [19] the target is human Peroxisome Proliferator-activated Receptor delta (PPARd), PPARD (gene 5467) (UniProt Q03181). Description: ATG_PPARd_TRANS: Attagene TRANS-FACTORIAL HepG2 Assay for human Peroxisome Proliferator-activated Receptor delta (PPARd) (AID 2283002; active = hit-call score of the fitted dose curve at least 0.9, where 1 is the maximum). Put shortly:
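Transient HepG2 transfection (multiple GAL4-UAS RTUs, chimeric receptor-Gal4); 24 h dosing; total RNA → oligo(dT) RT → PCR → 6-FAM primer extension → HpaI cut → CE. Positive direction vs DMSO.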

In assay [20] the target is human RAR-related Orphan Receptor beta (RORb), RORB (gene 6096) (UniProt Q92753). Description: ATG_RORb_TRANS: Attagene TRANS-FACTORIAL HepG2 Assay for human RAR-related Orphan Receptor beta (RORb) (AID 2283010; active = hit-call score of the fitted dose curve at least 0.9, where 1 is the maximum). The method in brief:
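Readout is reporter-gene mRNA induction, detected as fluorescence after RT-PCR and capillary electrophoresis, fitted for gain of signal against DMSO controls. Transiently transfected HepG2 liver cells carrying GAL4-UAS reporter constructs were treated for 24 hours.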

Records with an inconclusive call do not appear. The source made the active and inactive calls. Rule for the calls, unless noted: active = hit-call score of the fitted dose curve at least 0.9, where 1 is the maximum; inactive = score below 0.9.

For orientation: AC50 means the midpoint of the concentration-response curve, whichever way the signal moves.

Chain of Retinoic acid receptor RXR-alpha (Homo sapiens) (P19793 whole entry, looked up, the tested form may be a part): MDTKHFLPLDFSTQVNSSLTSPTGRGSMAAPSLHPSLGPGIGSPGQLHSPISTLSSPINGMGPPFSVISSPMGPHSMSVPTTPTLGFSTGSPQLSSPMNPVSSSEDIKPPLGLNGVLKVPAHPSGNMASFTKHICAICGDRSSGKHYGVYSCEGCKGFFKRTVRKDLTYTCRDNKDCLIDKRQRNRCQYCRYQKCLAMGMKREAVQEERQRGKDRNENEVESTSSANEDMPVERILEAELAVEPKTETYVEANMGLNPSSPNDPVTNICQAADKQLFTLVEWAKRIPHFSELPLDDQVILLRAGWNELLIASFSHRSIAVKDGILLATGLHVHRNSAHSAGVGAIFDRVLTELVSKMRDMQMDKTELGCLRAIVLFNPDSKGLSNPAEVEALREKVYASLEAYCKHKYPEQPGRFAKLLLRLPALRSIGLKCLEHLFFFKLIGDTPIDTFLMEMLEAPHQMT
Chain of Peroxisome proliferator-activated receptor gamma (Homo sapiens) (P37231 whole entry, looked up, the tested form may be a part): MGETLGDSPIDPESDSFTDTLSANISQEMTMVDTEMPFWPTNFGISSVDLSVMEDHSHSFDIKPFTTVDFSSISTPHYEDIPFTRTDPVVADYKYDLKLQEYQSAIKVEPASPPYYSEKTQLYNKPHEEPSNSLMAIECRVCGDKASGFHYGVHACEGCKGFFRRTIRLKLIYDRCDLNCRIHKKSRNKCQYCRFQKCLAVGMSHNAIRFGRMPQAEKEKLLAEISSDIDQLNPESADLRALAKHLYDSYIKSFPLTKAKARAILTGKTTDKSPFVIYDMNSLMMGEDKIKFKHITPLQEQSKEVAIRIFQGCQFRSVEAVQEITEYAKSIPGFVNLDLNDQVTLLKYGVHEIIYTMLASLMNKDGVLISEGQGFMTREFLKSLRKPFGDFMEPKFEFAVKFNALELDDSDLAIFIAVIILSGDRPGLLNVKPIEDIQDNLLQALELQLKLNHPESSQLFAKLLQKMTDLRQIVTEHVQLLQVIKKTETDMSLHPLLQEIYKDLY
Chain of Cellular tumor antigen p53 (Homo sapiens) (P04637 whole entry, looked up): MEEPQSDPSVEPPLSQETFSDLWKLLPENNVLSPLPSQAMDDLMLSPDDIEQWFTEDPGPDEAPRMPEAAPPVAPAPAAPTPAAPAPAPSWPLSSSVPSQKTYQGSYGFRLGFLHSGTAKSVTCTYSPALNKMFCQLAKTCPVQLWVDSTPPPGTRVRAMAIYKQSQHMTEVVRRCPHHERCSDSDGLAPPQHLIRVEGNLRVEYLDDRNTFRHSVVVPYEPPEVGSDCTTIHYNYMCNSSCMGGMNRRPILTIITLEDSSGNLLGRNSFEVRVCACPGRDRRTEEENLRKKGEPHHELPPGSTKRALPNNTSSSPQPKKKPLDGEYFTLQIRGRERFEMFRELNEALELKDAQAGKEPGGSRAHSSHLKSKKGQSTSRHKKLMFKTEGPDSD
Chain of Nuclear receptor subfamily 1 group I member 2 (Homo sapiens) (O75469 whole entry, looked up, the tested form may be a part): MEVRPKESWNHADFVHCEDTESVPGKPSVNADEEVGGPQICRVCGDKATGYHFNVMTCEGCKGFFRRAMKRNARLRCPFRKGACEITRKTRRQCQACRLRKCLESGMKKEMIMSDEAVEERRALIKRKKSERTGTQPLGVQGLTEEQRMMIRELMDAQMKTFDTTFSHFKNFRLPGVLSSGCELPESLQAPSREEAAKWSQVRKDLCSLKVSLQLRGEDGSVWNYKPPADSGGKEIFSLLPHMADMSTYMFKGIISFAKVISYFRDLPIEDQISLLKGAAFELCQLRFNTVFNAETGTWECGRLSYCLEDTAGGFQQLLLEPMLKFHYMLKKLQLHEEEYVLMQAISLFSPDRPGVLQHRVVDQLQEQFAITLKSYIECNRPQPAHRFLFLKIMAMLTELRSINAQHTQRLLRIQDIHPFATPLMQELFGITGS
Chain of human RAR-related Orphan Receptor gamma (RORg), RORC (gene 6097) (P51449 whole entry, looked up, the tested form may be a part): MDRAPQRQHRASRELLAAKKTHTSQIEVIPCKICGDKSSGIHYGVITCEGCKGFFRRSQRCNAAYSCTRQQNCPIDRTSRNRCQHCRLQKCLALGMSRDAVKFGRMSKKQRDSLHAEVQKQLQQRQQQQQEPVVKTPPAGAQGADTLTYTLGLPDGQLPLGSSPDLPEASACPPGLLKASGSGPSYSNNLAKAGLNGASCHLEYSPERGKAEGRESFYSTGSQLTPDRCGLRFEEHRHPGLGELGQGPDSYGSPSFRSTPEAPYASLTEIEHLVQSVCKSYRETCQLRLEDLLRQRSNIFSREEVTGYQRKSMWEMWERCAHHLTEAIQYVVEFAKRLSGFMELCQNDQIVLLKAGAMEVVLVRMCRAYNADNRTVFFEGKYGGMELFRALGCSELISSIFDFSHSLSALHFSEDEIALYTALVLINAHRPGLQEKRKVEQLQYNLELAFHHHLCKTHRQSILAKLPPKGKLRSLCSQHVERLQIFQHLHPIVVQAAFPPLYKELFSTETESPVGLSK
Chain of human Peroxisome Proliferator-activated Receptor alpha (PPARa), PPARA (gene 5465) (Q07869 whole entry, looked up, the tested form may be a part): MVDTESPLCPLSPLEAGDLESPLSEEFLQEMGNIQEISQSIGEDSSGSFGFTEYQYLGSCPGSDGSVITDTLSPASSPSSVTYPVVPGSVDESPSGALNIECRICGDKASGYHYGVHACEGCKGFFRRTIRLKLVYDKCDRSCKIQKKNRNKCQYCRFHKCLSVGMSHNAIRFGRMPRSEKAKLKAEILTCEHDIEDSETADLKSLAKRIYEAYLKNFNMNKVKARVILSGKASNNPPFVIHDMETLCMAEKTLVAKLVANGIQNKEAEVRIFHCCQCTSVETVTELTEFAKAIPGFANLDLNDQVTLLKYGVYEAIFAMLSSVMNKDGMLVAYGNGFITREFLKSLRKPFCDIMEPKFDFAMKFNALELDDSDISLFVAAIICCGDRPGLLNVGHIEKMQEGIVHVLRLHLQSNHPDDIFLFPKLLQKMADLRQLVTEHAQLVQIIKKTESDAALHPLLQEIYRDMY
Chain of human Retinoic Acid Receptor gamma (RARg), RARG (gene 5916) (P13631 whole entry, looked up): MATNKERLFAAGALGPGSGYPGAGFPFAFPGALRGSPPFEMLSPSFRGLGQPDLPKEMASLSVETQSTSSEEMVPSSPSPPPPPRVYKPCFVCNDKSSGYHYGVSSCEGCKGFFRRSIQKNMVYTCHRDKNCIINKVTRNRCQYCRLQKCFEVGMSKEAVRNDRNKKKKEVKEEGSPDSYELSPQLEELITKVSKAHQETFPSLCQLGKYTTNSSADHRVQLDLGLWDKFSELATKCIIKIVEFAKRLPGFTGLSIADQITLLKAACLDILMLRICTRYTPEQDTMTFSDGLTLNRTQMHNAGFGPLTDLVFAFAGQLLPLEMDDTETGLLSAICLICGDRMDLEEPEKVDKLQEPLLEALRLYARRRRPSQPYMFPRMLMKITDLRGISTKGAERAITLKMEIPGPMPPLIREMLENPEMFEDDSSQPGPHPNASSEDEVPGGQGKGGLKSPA
Chain of human Retinoic Acid Receptor beta (RARb), RARB (gene 5915) (P10826 whole entry, looked up, the tested form may be a part): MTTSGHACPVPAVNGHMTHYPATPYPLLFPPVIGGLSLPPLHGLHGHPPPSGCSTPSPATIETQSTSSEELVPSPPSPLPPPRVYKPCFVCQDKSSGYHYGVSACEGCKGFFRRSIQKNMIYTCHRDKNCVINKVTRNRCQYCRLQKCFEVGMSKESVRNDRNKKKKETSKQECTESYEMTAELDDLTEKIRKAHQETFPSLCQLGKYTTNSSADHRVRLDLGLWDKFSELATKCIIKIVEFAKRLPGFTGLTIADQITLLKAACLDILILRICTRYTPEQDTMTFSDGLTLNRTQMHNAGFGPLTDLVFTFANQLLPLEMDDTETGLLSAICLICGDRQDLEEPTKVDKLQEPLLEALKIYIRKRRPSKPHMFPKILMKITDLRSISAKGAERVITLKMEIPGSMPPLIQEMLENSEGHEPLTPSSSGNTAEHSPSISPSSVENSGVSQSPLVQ
Chain of Retinoic acid receptor alpha (Homo sapiens) (P10276 whole entry, looked up, the tested form may be a part): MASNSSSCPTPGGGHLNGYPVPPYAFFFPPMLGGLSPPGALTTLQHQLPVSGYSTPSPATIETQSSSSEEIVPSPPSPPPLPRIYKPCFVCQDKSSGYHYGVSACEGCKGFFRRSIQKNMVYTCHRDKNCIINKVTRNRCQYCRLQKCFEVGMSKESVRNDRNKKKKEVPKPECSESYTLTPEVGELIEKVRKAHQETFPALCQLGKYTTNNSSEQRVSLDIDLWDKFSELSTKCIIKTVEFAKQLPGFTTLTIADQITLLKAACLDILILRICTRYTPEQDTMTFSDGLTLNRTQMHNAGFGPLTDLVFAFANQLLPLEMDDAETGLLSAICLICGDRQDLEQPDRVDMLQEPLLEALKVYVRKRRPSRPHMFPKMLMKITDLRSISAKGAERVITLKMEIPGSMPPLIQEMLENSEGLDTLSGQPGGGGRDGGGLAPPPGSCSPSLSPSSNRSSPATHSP
Chain of human Peroxisome Proliferator-activated Receptor delta (PPARd), PPARD (gene 5467) (Q03181 whole entry, looked up, the tested form may be a part): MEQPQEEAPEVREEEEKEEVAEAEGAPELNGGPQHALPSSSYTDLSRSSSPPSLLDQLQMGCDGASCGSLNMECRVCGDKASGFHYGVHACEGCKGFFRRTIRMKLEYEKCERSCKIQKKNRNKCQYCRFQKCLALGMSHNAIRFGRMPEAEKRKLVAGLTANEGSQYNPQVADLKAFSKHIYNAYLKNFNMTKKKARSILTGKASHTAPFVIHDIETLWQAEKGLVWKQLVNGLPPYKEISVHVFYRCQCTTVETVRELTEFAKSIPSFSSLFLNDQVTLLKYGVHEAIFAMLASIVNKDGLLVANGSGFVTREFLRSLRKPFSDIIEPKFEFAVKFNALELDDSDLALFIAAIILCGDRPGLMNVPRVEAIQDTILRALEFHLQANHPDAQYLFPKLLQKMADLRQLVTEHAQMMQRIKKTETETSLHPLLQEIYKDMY

Take `O=C(NC(=O)c1c(F)cccc1F)Nc1ccc(Cl)cc1`: the compound was called inactive in assay [1], in [2], in [3] and in assay [5]. Further, the AC50 in assay [4] was 0.636 µM (active).
Regarding `Cc1ccccc1OP(=O)(Oc1ccccc1)Oc1ccccc1`, the outcome in assay [1], in [3], in assay [6], in [11], in assay [12] and in assay [14] was inactive. Further, the AC50 was 20 µM (active) in assay [7]; 35.3 µM (active) in [8]; 20 µM (active) in assay [9]; 28.7 µM (active) in assay [10]; 20 µM (active) in assay [13]; 3.74 µM (active) in assay [4]. For the same compound, the AC50 in [5] is 0.736 µM (active).
On to `CCCCCCCCCCBr`, for which the outcome in assay [1], in assay [3], in [6], in assay [11], in [15] and in assay [5] was inactive. For the same compound, the outcome in assay [16] and in assay [14] was inactive. The AC50 in assay [4] was 19.8 µM (active).
Take `Cc1cc(C)cc(C)c1`: the outcome in assay [1], in [2], in assay [3], in assay [7], in assay [8] and in assay [9] was inactive. The outcome in [10], in assay [12], in [17], in [13], in assay [18] and in assay [14] was inactive.
As for `C#C[C@]1(O)CC[C@H]2[C@@H]3CCC4=CC(=O)CC[C@]4(C)[C@H]3CC[C@@]21C`, the outcome in assay [1], in [2], in [3], in [6], in assay [16] and in assay [14] was inactive.
As for `Cc1cc(Cl)ccc1OC(C)C(=O)O` (centres undefined), the call in assay [1], in assay [3], in [6], in assay [7], in assay [8] and in assay [9] was inactive. In addition, the result in assay [10], in assay [19], in assay [12], in assay [13], in assay [18] and in assay [20] was inactive. Further, in assay [16], the compound was called inactive. For the same compound, the AC50 in assay [4] was 71.4 µM (active).
